Compounds with a hit are over-represented: about 8.7% of the library has one in this group of screens.
JMJD2A Tudor – qHTS Assay for Inhibitors of JMJD2A-Tudor Domain | actives 4.4% (n = 390,000) | Potency, µM (highest dose often 114 µM), without a hit: top-dose activity change, negative = inhibition, most hits filed as inhibitors | AlphaScreen JMJD2A-Tudor / H3K4me3 peptide binding | Lysine-specific demethylase 4A (Homo sapiens), O75164; note: % is set by controls: 0 for no effect and ±100 for the full control effect; nearly all actives have a fitted effect of over 50% in size
BAZ2B inh – qHTS Assay for Inhibitors of BAZ2B | Bromodomain adjacent to zinc finger domain protein 2B (Homo sapiens), Q9UIF8 | AlphaScreen BAZ2B-H3K14Ac peptide displacement | Potency, µM (doses to about 114 µM), inactives show at the highest dose activity change, negative = inhibition, hits mostly inhibitors | actives 4.4% (n = 360,000) | AID 504333, 2011; note: % is set by controls: 0 for no effect and ±100 for the full control effect; nearly all actives have a fitted effect of over 60% in size
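AlphaScreen displacement: compounds (up to 110uM) incubated 30 min at room temperature with a preformed 50 nM BAZ2B/50 nM biotinylated H3K14Ac peptide complex in PBS pH 7.4 with Tween-20. Donor and acceptor beads at 10 ug/mL final added, 20 min light-protected before reading.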
HP1b chromo inh – HTS for Inhibitors of HP1-beta Chromodomain Interactions with Methylated Histone Tails; AID 540317, 2011; AlphaScreen HP1-beta / biotin-H3K9me3 peptide binding; actives 0.56% (n = 390,000); Potency, µM (top dose mostly 114 µM), for the others: at the top dose activity change, negative = inhibition, most hits filed as inhibitors; note: nearly all actives have a fitted effect of over 70% in size
Target sequence (P83916 whole entry, looked up): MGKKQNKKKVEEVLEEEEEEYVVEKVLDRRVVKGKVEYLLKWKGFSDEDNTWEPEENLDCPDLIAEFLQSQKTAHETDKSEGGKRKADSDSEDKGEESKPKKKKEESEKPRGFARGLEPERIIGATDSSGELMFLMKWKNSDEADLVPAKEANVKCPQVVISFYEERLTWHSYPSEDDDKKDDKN
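HP1-beta protein (50 nM final) preincubated 30 min at room temperature with biotinylated H3(1-18)K9me3 peptide (50 nM) in PBS pH 7.4, 0.01% Tween-20, then compound added for 30 min. AlphaScreen streptavidin donor/nickel chelate acceptor beads (10 ug/mL final), 30 min dark, luminescence read.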
Sfp inh – qHTS Assay for Inhibitors of Bacillus subtilis Sfp phosphopantetheinyl transferase (PPTase) | 4'-phosphopantetheinyl transferase ffp (Bacillus subtilis), Q9F4F7 | Biochemical Sfp PPTase activity, qHTS | Potency, µM, inactives show largest response in the series, negative = inhibition, most hits filed as inhibitors | actives 3.5% (n = 310,000) | AID 1490, 2009;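 note: the enzyme is Sfp with the accession as filed and its product quenches rhodamine fluorescence; 0% = enzyme reaction without inhibitor and -100% = no enzyme wells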
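Fluorescence-quenching assay with 15 nM Sfp, 5 uM rhodamine-CoA and 12.5 uM BHQ-2-labelled ybbR peptide in pH 7.6 Hepes/MgCl2 buffer. Enzyme was pre-incubated with compound for 15 min at room temperature. Rate was taken from the 30-min fluorescence change (525/598 nm).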
12-LOX inh – Primary qHTS assay for inhibitors of human arachidonate 12S-lipoxygenase (ALOX12): Round 2 | purified 12hLO, xylenol orange hydroperoxide absorbance | Potency, µM (top dose mostly 108 µM), inactives show top-dose activity change, negative = inhibition, usual class: inhibitors | actives 1.1% (n = 580,000); note: % is set by controls: 0 for no effect and ±100 for the full control effect
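Purified human 12hLO (150 nM final) in 25 mM Hepes, 0.01% Triton X-100, pH 7.0 was preincubated 15 min at room temperature with compound. Then 40 uM arachidonic acid was added, 30 min. Hydroperoxide was read by Fe-XO absorbance ratio 573/405 nm.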
G9a inh – qHTS Assay for Inhibitors of Histone Lysine Methyltransferase G9a; Histone-lysine N-methyltransferase EHMT2 (Homo sapiens), Q96KQ7; G9a H3K9 monomethylation, AlphaScreen, 2 h; Potency, µM (top dose mostly 102 µM), inactives show at the highest dose activity, negative = inhibition, most hits filed as inhibitors; actives 8.8% (n = 350,000); AID 504332, 2011; note: % is set by controls: 0 for no effect and ±100 for the full control effect; nearly all actives have a fitted effect of over 75% in size
Target sequence (Q96KQ7 913-1193 limits assumed): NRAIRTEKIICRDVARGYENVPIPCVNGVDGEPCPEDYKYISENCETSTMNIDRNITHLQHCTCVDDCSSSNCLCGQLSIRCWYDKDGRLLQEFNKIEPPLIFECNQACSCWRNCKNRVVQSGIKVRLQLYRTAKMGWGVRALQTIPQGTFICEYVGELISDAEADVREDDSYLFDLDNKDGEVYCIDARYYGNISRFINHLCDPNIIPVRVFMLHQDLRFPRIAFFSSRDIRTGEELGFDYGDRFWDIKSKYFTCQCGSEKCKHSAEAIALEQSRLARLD
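Chemiluminescent proximity detection of H3K9 monomethylation, read after 10 min bead incubation in the dark. Reaction: 20 nM G9a, 500 nM biotin-H3K9 peptide, 20 uM SAM cofactor, 2 h, room temperature, following 15 min enzyme-compound preincubation.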
An asterisk follows results filed as active; ? = inconclusive; / = no result shown; [ ] = another dose, or the depositor's remark. Calls come from the whole dose curve; as a rule, active = well fitted curve in the direction sought with a large enough effect; inconclusive = small, poorly fitted or top-dose-only effect, or another doubt; inactive = no such curve, though single readings can be large; an effect the other way counts as inactive or inconclusive. Potency is the fitted concentration of half-maximal effect.

SMILES | JMJD2A Tudor | BAZ2B inh | HP1b chromo inh | Sfp inh | 12-LOX inh | G9a inh
COc1cc2c(cc1OC)C1c3ccc(OC)c(OC)c3OCC1(O)C2 (stereo not drawn) | -7% | / | 11% | / | ? | /
CCN1c2cc(C(=O)Nc3ccc(C(=O)OC)cc3)ccc2C(=O)N2CCCC21 (stereo not drawn) | / | / | / | / | 9% | /
O=C(COC(=O)c1ccccc1O)Nc1ncc(Cl)cc1Cl | ? | 50µM* | -11% | 6% | ? | 35µM*
CCS(=O)(=O)N1Cc2ccccc2CC1C(=O)Nc1nnc(SCc2ccc(C#N)cc2)s1 (stereo not drawn) | -18% | 2% | 24% | 6% | -15% | 45µM*
O=C(c1ccc(OCc2cn3ccccc3n2)cc1)N1CCN(C(=O)c2cccs2)CC1 | / | / | / | / | -32% | /
CCOc1cc(/C=N/Nc2nc(-c3cccs3)c(NC(C)=O)s2)ccc1O | 28µM* | 40µM* | 20µM* | -28% | ? | 20µM*
Cc1ccc(C)c(SCC(=O)NCc2ccco2)c1 | -5% | -34%[57.1 µM] | 11% | -7% | -2% | 43%[0.501 µM]
CCCCn1c(=O)[nH]c(=O)c2c1nc(CSc1nnc(C(F)(F)F)n1C)n2C | / | / | / | / | 0% | /
Cc1nc2c(C(=O)NCc3ccc4c(c3)OCO4)c[nH]n2c(=O)c1Cl | -15% | -33% | 9% | 45µM* | ? | 7%[59 µM]
COc1ccc(-n2c(Cc3ccccc3)nnc2SCc2ccc([N+](=O)[O-])cc2)cc1 | ? | ? | -14% | -15% | ? | 50µM*
CCCNC(=O)NC(=O)CN(C)C(C)C1CC1 (stereo not drawn) | / | / | / | / | 22% | /
O=C(O)c1cccc(NC(=S)NC(=O)C(c2ccccc2)c2ccccc2)c1 | -6% | ? | 32% | 7% | 28µM* | -8%
C[C@@H](NC(=O)[C@@H]1Cc2ccccc2CN1)C(=O)NCC1CCCO1 (stereo partly drawn) | 14% | -17% | 39% | 3% | 2% | 50µM*
C=CCNC(=O)N[C@H]1CCN(C(=O)CSC)[C@@H]1C(=O)N[C@@H](Cc1cccs1)C(N)=O | / | / | / | / | -1% | /
COc1cccc(-c2nccc(NCc3cccs3)n2)c1 | / | / | / | 79µM* | -42% | -2%[0.501 µM]
COc1ccc(O)c(/C=N/Nc2nc(C)cc(-c3ccccc3)n2)c1 | 35µM* | / | ? | / | -29% | /
O=C1/C(=C/c2cccnc2)SC(=S)N1c1ccccc1 | -4% | 8% | 28% | -18% | 2% | ?
Cc1c(N2C(=O)CS/C2=N\N=C\c2ccc(Cl)cc2)c(=O)n(-c2ccccc2)n1C | -14% | 4% | 14% | 9% | 18% | 53%[12.7 µM]
CC(=O)Oc1ccc(-c2ccc(C(=O)NCCc3ccc(S(N)(=O)=O)cc3)cc2)cc1 | -22% | -6% | -21% | 8% | -22% | 71µM*
O=C(NCc1ccccc1)c1ccc(C2SCC(=O)N2Cc2ccccc2)cc1 (stereo not drawn) | 5% | -2% | 30% | -5% | 14% | -14%[59 µM]
Cc1ccc(N2C(=O)C(Cl)=C(N3CCOCC3)C2=O)cc1Cl | ? | -2% | 57% | -9% | -4% | -22%[59 µM]
CCOC(=O)c1c(C)[nH]c(C)c1C(=O)COC(=O)c1ccccc1O | -21% | -34% | 7% | 9% | ? | 50µM*
O=C(COC(=O)c1ccccc1NCCO)NCc1cccs1 | ? | -1% | -16% | / | ? | 45µM*
O=S(=O)(c1ccc(Br)cc1)c1nc(-c2ccco2)oc1NCCCn1ccnc1 | ? | 50µM* | -1% | / | -3% | 45µM*

Screens deposited in PubChem BioAssay by National Center for Advancing Translational Sciences (NCATS).
